Measurements taken from PubChem BioAssay AID1159580 (chemical genetic matrix, 2015).
Among all 5,500 compounds or so, about 2,000 (36%) were called active. Inconclusive results (about 18%) are left out. No stated cut-off is given here; in the data, active means normalized growth mostly below about 0.91 (no sharp cut-off); inconclusive means no clear call, values can overlap the other calls; inactive means mostly above about 0.92. The list shows a part of the results.

Test: chemical genetic growth profiling, strain panel (AID 1159580);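 further: tested at 20 µM; growth read once vehicle control cultures reached saturation at 30 °C; 1 = growth at the plate median or of vehicle wells; lower values mean less growth of the strain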
Conditions: S. cerevisiae deletion strains, growth OD
[1] = locus YAL040C, strain CLN3, hits give low values
[2] = locus YCL061C, strain MRC1 (second series), hits give low values
[3] = locus YDR363W, strain ESC2, hits give low values
[4] = locus YER002W, strain NOP16, hits give low values
[5] = locus YGR229C, strain SMI1, hits give low values
[6] = locus YMR263W, strain SAP30, hits give low values
[7] = locus YNL128W, strain TEP1, hits give low values
[8] = locus YNL175C, strain NOP13, hits give low values
[9] = locus YNL197C, strain WHI3, hits give low values
[10] = locus YNL224C, strain SQS1, hits give low values
[11] = locus YNL322C, strain KRE1, hits give low values
[12] = locus YOR083W, strain WHI5 (second series), hits give low values
[13] = locus YPL055C, strain LGE1, hits give low values
[14] = locus YPL241C, strain CIN2, hits give low values
[15] = locus YMR307W, strain GAS1, hits give low values

Measured: normalized growth

O=C(Nc1cc(C(=O)Nc2ccc(S(=O)(=O)O)cc2S(=O)(=O)O)cc(C(=O)Nc2ccc(S(=O)(=O)O)cc2S(=O)(=O)O)c1)Nc1cc(C(=O)Nc2ccc(S(=O)(=O)O)cc2S(=O)(=O)O)cc(C(=O)Nc2ccc(S(=O)(=O)O)cc2S(=O)(=O)O)c1
inactive: locus YAL013W, strain DEP1, hits give low values 0.995 | [1] 1.01 | [2] 0.998 | locus YDR150W, strain NUM1, hits give low values 0.997 | [3] 0.954 | [4] 1.02 | locus YGR078C, strain PAC10, hits give low values 0.987 | [5] 0.995 | [6] 0.99 | [7] 1 | [8] 1.01 | [9] 1.01 | [10] 0.993 | [11] 1.02 | [12] 0.993 | [13] 0.968 | [14] 1.01

CC(C)(C)c1o[nH]c(=O)c1CC(N)C(=O)O (stereo not given)
inactive: [1] 1.03 | [2] 1.01 | [4] 1 | [15] 0.968 | [7] 1 | [8] 1 | [9] 0.991 | [10] 0.992 | [11] 0.997 | [12] 1 | [14] 1.02

CC1=C[C@@H]2c3cccc4[nH]cc(c34)C[C@H]2N(C)C1
inactive: [1] 0.988 | [4] 0.993 | locus YJR075W, strain HOC1, hits give low values 1 | [6] 0.996 | [15] 1.01 | [8] 1 | [9] 1.01 | [10] 0.987 | [12] 1

Clc1cc(I)cc(Cl)c1NC1=NCCN1
inactive: [1] 1.01 | [2] 1.01 | [3] 1.02 | [4] 1.01 | [15] 0.987 | [8] 1.01 | [9] 1.01 | [10] 1.01 | [12] 1.06 | [13] 0.986

N=S(=O)(O)Cc1noc2ccccc12
inactive: [1] 0.966 | [2] 1 | [3] 1.03 | [4] 1.01 | [5] 1.01 | [15] 1.01 | [7] 1.05 | locus YNL153C, strain GIM3, hits give low values 0.998 | [8] 0.996 | [9] 1.02 | [10] 1.01 | [12] 1 | [14] 1.01
